The record followed here is PubChem BioAssay (NCATS).

Results filed as inconclusive are left out. Where a call stands in place of a potency, no number is given. Active and inactive are the calls of the source. Calls follow the shape of the dose curve; as a rule, active = well fitted inhibition curve with a large enough effect; inconclusive = small, poorly fitted or top-dose-only effect; inactive = flat fitted curve, though single readings scatter.

In the assay the target is Calcium and integrin-binding protein 1 (Homo sapiens) (UniProt Q99828). Briefly: Primary qHTS for Identification of Calcium Integrin Binding Protein 1 (CIB1) Competitor (AID 1508620).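 Also: GST tagged CIB1 binding a fluorescein labelled alphaIIb integrin peptide tracer; top concentration of the series differs between compounds.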 The conditions noted are these: CIB1-GST / FITC-alphaIIb peptide fluorescence polarization; series mostly up to 114 µM. The procedure, abridged: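 Fluorescence polarization competition: CIB1-GST (1 uM final) preincubated with compound 15 min at room temperature, then FITC-labeled alphaIIb peptide (100 nM final) added for another 15 min. Polarization read at Ex 480/Em 540.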
Sequence of Calcium and integrin-binding protein 1 (Homo sapiens) (Q99828 whole entry, looked up): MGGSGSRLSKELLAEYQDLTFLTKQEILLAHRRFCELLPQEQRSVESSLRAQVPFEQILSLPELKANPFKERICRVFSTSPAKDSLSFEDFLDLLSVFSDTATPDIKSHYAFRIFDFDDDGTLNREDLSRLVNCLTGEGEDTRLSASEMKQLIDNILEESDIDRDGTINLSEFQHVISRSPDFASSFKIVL
For orientation: In qHTS, concentration-response curves come from the screen itself.
Turning to `O=C1c2ccccc2C(=O)N1c1ccc(O)cc1`, the Potency result is “inactive”. For the molecule `Clc1ccccc1-c1ccc2ncnc(NCc3ccc4c(c3)OCO4)c2c1`, the Potency entry was “inactive”.

`Oc1c(C(Nc2ccccn2)c2ccccc2)cc(Cl)c2cccnc12` (stereo not given): the Potency entry was “inactive”. To `COc1ccc2oc(NC3=NC(c4[nH]ncc4Cl)C4=C(CCCC4=O)N3)nc2c1` (stereo not given) belongs “inactive”; to `COCCNc1cc2c(cc1[S+](=O)([O-])Nc1ccc(C)c(C)c1)CCC(=O)N2`, “inactive”.

With `Cc1nnc(-c2cnn(C)c2N)n1CCCc1ccccn1`, the Potency entry is “inactive”.

Consider `O=C(OCC#CCSc1nnc(-c2cccc3ccccc23)o1)C1CCC1`, for which the Potency result is “inactive”. To `N#Cc1ccc(-c2ccc(-c3nc4ccccc4c(=O)[nH]3)o2)cc1` belongs “inactive”. To `COc1ccc(CNc2ccc(-c3nc4ccccc4[nH]3)cc2)cc1OC` belongs “inactive”. As for `O=C(O)c1ccc(S(=O)(=O)N[C@H](Cc2ccc(O)cc2)C(=O)O)cc1`, the Potency entry was “inactive”.

Turning to `Cc1nc(CN=C2NC3=C(C(=O)CCC3)C(c3[nH]ncc3Cl)N2)cs1` (stereo not given), the Potency result is “inactive”. Under `COc1ccc(C2Nc3ccccc3C(=O)N2Cc2ccccc2)cc1COc1ccc(C#N)cc1` (stereo not given) stands “inactive”; under `O=C1c2ccccc2C(=O)N1c1cccc(Cl)c1`, “inactive”. To `Cc1ccc(NC(=O)CSc2nnc(-c3cccc([S+](=O)([O-])N4CCCC4)c3)n2-c2c(C)cccc2C)cc1` belongs “inactive”; to `O=C1COc2cc([S+](=O)([O-])Nc3ccc(Cl)c(Cl)c3)c(Cl)cc2N1`, “inactive”. To `O=C(Nc1ncc(Cc2cccc(C(F)(F)F)c2)s1)c1ccc(-c2cccc([N+](=O)[O-])c2)o1` belongs “inactive”; to `O=C1CCCC2=C1C(c1cccc(F)c1)N=C(Nc1nc3ccccc3o1)N2` (stereo not given), “inactive”. For `COc1ccc(CN(Cc2ccccc2)C(=O)c2ccccc2N)cc1COc1ccc(NC(C)=O)cc1`, the Potency result is “inactive”.

Consider `Cc1ccccc1C(=O)N1CCc2cc(-c3nc(NC(=O)Cc4ccc5c(c4)OCCO5)sc3C)ccc21`, for which the Potency entry was “inactive”. Consider `Cc1cccc(-n2cnc3cc(C(=O)N4CCCC(C(C)C)C4)ccc32)c1` (stereo not given), for which the Potency result is “inactive”. Turning to `CC(C)(C)NS(=O)(=O)c1cccc(-c2nnc(SCc3ccc(C(=O)O)cc3)n2-c2ccccc2)c1`, the Potency entry was “inactive”. To `Cc1cc(N[S+](=O)([O-])c2cc3c(cc2F)NC(=O)CC3)ccc1Br` belongs “inactive”. `CNC(=O)C1CCN(c2nc(-c3ccc(Br)cc3)cs2)CC1`: the Potency result was “inactive”. `NC(=O)C1CCN(c2nc(-c3ccc(OC(F)(F)F)cc3)cs2)CC1`: the Potency result is “inactive”. As to `CN(C)C(=O)C1CCN(c2nc(-c3ccc(Br)cc3)cs2)CC1`, the Potency result was “inactive”.

As to `CN(Cc1cccs1)c1ncnc2ccc(-c3ccc4cn(C)nc4c3)cc12`, the Potency result is “inactive”.

Consider `CC(=O)NC(c1ccco1)c1cc(Cl)c2ccc(Cl)nc2c1O` (stereo not given), for which the Potency entry is “inactive”. With `CC(=O)N1CCN(c2ccc(N)cc2)CC1`, the Potency entry is “inactive”. For the molecule `COc1cc(NC(=O)C(OC(=O)CNC(=O)c2ccccc2)c2ccccc2)cc(C(F)(F)F)c1` (stereo not given), the Potency entry is “inactive”.

Consider `O=C(NCCc1ccc2c(c1)OCO2)c1cc2sccc2[nH]1`, for which the Potency result is “inactive”. With `Cc1cccc(OC2=NS(=O)(=O)c3ccccc32)c1`, the Potency result was “inactive”.

Regarding `O=C(CNC(=O)c1ccccc1)N[C@H](C(=O)Nc1cc(C(F)(F)F)ccc1Cl)c1ccccc1`, the Potency entry is “inactive”.

As to `CC(=O)Nc1sc2c(c1-c1ccc3nonc3c1)CCNC2`, the Potency result is “inactive”.

As to `COC(=O)c1ccnc(NCc2ccc(O)c3ncccc23)c1`, the Potency result is “inactive”. Under `COc1cc(OC)cc(C2=Nn3c(nnc3-c3ccccc3OC)SC2)c1` stands “inactive”. To `Cc1cc(N[S+](=O)([O-])c2ccc(NC(=O)Cc3cccc(Cl)c3Cl)cc2)no1` belongs “inactive”. As to `COc1ccccc1-c1csc(N2CCC(C(N)=O)CC2)n1`, the Potency entry is “inactive”. To `Cc1cc(C)nc(NC(=S)N2CCN(c3ccc(NS(C)(=O)=O)nn3)CC2)c1` belongs “inactive”. Turning to `CC1=C(C(=O)Nc2ccccc2Cl)C(c2ccccc2Br)N=C(Nc2nc3ccccc3o2)N1` (stereo not given), the Potency entry is “inactive”.

As to `O=C1CCCC2=C1C(c1[nH]ncc1Cl)NC(=NCc1ccncc1)N2` (stereo not given), the Potency entry is “inactive”.
